# TIM10 inh: inhibits growth of TIM10 yeast strain; S. cerevisiae TIM10 strain growth, BacTiter-Glo luminescence, 24 h; inhibition, % at 10 µM; 1.4% of 330,000 active; AID 463195;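 active = inhibition of 40% or more at the single tested concentration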;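 also: wild-type TIM10 isogenic control strain grown at permissive 25 °C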
# tim23-1 inh: growth inhibitors of tim23-1 mutant yeast. inhibition, % at 20 µM. S. cerevisiae tim23-1 growth, BacTiter-Glo luminescence, 24 h. AID 463212. 1.3% of 330,000 active;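 active = growth inhibition of the mutant yeast at or above 50%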;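 also: temperature-sensitive mutant grown at 25 °C; plate controls were DMSO-treated mutant yeast for no effect and medium wells lacking yeast for full effect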
# NALP3 yeast inh: blocks the NALP3 inflammasome reconstituted in yeast | inhibition, % at 10 µM | AID 2825 | 0.39% of 330,000 active | Yeast reconstituted NLRP3/ASC/caspase-1, beta-gal luminescence, 24 h;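 active = inhibition of 50% or more; inactive = inhibition below 50%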;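 also: plate controls were induced DMSO wells for no effect and uninduced yeast grown without galactose for full effect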
# SKKanGAS inh: SKKanGAS growth inhibition | 1.3% of 300,000 active | AID 1662 | inhibition, % at 7.5 µM | S. pyogenes SKKanGAS, kanamycin growth, BacTiter-Glo, 6 h;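 active = mean replicate score, as percent of positive control median, at least 50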;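 also: strain carries kanamycin resistance gene driven by streptokinase promoter and grows in 40 µg/ml kanamycin; loss of luminescence reflects streptokinase promoter inhibition or plain growth inhibition; 0% = median of DMSO wells and 100% = positive control at its reference dose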
# PfHsp90 yeast 2: growth inhibition of yeast expressing Plasmodium Hsp90. S. cerevisiae expressing PfHsp90, BacTiter-Glo ATP, 48 h; yeast lacking PDR1 and PDR3 efflux regulators. inhibition, % at 9.4 µM. 0.32% of 310,000 active;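 active = every replicate shows inhibition above about 80%, whatever the replicate mean, limit read from the data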;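 also: 0% = DMSO neutral controls and 100% = 20 µM radicicol positive controls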
# tim10-1 inh: inhibits growth of tim10-1 mutant yeast. S. cerevisiae tim10-1 ts strain growth, BacTiter-Glo, 24 h. inhibition, % at 20 µM. 2.2% of 330,000 active;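 active = inhibition of at least 40%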;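 also: mutant grown at 25 °C; 0% = DMSO wells with yeast and 100% = wells holding no yeast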
# Numbers without * were called inactive; · = not tested or not shown. Rows were chosen to be rich in hits. Some 4.5% of all compounds tested hit in one or more screens of this group.
SMILES,TIM10 inh,tim23-1 inh,NALP3 yeast inh,SKKanGAS inh,PfHsp90 yeast 2,tim10-1 inh
CCOc1ccc(C2NC(=O)c3ccccc3O2)cc1 (stereo not given),30,21,22,3,33,16
CCCCCCCCOC(=O)CCc1c(C)[nH]c(=S)[nH]c1=O,4,23,25,2,-11,15
CC(=O)NNc1nc2ccccc2s1,-3,4,1,-10,-10,5
O=C(NC(=S)Nc1ccc(N2CCOCC2)c(Cl)c1)c1cccs1,9,16,26,65*,-11,22
COc1ccc2cc(C(=O)NCc3ccccc3)c(=Nc3ccc(C(=O)O)cc3)oc2c1,12,4,1,59*,-13,1
CC(C)C[C@H](NC(=O)c1[nH]cnc1C(=O)N[C@@H](Cc1ccccc1)C(=O)OC(C)(C)C)C(=O)OC(C)(C)C,26,19,6,83*,-20,17
O=C(COC(=O)CCC1CCCC1)Nc1ccccc1Sc1ccccc1,-10,-1,16,80*,-2,14
Cc1cccc(-c2c3c(nc4c2c(=O)n(C)c(=O)n4C)-c2ccccc2C3O)c1 (stereo not given),3,13,1,4,-15,14
CCC(=O)c1ccc(OCC(=O)OCC(=O)NCC2CCCCC2)cc1,6,18,0,-7,22,18
O=S(=O)(Nc1nc2ccccc2nc1N1CCN(c2ccccn2)CC1)c1ccc(Cl)cc1,·,·,·,·,104*,·
CO/N=C(\C(=O)N[C@@H]1C(=O)N2C(C(=O)O)=C(COC(N)=O)CS[C@H]12)c1ccco1,-2,2,13,102*,14,8
Cc1cc(C)c2nc(SCCc3ccccc3)nc(C)c2c1,14,18,15,71*,-14,23
Cc1cc(N/N=C/c2cccc(Cl)c2)nc(-n2nc(C)cc2C)n1,26,34,26,104*,-34,21
COc1ccc(-c2ccc([C@H]3[C@@H]4C=CCC[C@@]4(C)C(=O)N3Cc3ccccc3)c(F)c2)cc1OC,6,-3,9,52*,-8,2
NS(=O)(=O)c1ccc(N2N=C(c3ccc(Br)cc3)CC2c2ccc(F)cc2)cc1 (stereo not given),34,20,-8,72*,-10,20
CC(C)CC(=O)NC(=S)NNC(=O)c1ccc(NC(=O)C2CCCCC2)cc1,-15,2,17,88*,13,-16
CCOc1ccc(S(=O)(=O)NCc2ccccn2)c(C)c1C,-2,16,13,0,93*,12
CCN(CC)N=Nc1ccc(S(=O)(=O)Nc2c(C)n(C)n(-c3ccccc3)c2=O)cc1,-8,6,16,-4,18,-3
COc1ccc(/C=N/NC(=O)c2cc(C(C)(C)C)[nH]n2)cc1COc1ccc(F)cc1F,3,37,3,61*,·,18
Cc1ccc(C)c(SCC(=O)Nc2nnc(-c3ccccc3)o2)c1,4,3,-1,82*,-8,28
O=C(COC(=O)C1CC2CCCC(C1)C2=O)NNC(=O)c1ccccc1Br (stereo not given),3,-10,6,·,-13,-11
CC(Oc1ccc(Cl)cc1Cl)C(=O)NC(=S)N1CCc2ccccc21 (stereo not given),27,13,8,104*,-22,32
CCOc1ccc(C2Nc3cccc4cccc(c34)N2)cc1OC,6,17,19,-7,3,16
CSc1ccccc1-c1n[nH]c(=S)o1,3,20,13,56*,3,24
CC1=C(CO)C(=O)OC([C@@H](C)C2CC[C@H]3C4C[C@H]5O[C@]56[C@@H](O)C=CC(=O)[C@]6(C)C4CC[C@]23C)C1 (stereo not given in full),·,·,·,2,5,·
SMILES,TIM10 inh,tim23-1 inh,NALP3 yeast inh,SKKanGAS inh,PfHsp90 yeast 2,tim10-1 inh
Cc1nn(-c2ccccc2)c2c1C(c1ccc(O)c(O)c1)N1C(=N2)C(Nc2ccccc2)=Nc2ccccc21 (stereo not given),32,35,7,88*,-4,36
COc1ccc(/C=N/n2c(C)nc3c([nH]c4ccccc43)c2=O)cc1CN1CCCC(C)(C)C1,-9,13,-7,70*,6,13
C/C(=C/CCC(C)[C@H]1CC[C@@]2(C)C3=C(CC[C@]12C)[C@@]1(C)CCC(=O)C(C)(C)[C@@H]1CC3)C(=O)O (stereo not given in full),·,·,·,105*,8,·
O=C(NNC(=S)NC(=O)c1ccccc1)c1ccc(O)cc1,2,12,22,74*,16,8
Nc1ccc(-c2ccc(N)cc2C(F)(F)F)c(C(F)(F)F)c1,-25,4,13,60*,-12,10
O=C(Nc1nccs1)c1ccc(-c2ccc(F)c(Cl)c2)o1,23,39,16,75*,6,21
CC(=O)Nc1cccc(-c2nnc3c4ccccc4c(C)nn23)c1,9,11,-7,0,·,17
O=C1C(Nc2ccc(O)cc2)=C/C(=N/S(=O)(=O)c2cccs2)c2ccccc21,·,·,·,87*,-52,·
Cc1cc(=O)n2nc(N3CCC(C(=O)NCc4cccc(Br)c4)CC3)sc2n1,-1,12,13,-5,14,18
CC(=NNC(=S)N1CCC1)c1ccccn1,·,·,·,·,107*,·
CCOC(=O)C1=CN(Cc2cccc(F)c2)S(=O)(=O)N(CC)C1CCc1ccccc1 (stereo not given),-12,17,·,·,11,9
CCn1c(=O)c(C(=O)Nc2ccccc2F)c(O)c2ccccc21,-14,8,16,-6,10,-1
Nc1ccc2c(c1Cl)C(=O)c1ccc(N)c(Cl)c1C2=O,·,·,·,-1,6,·
CCOC(=O)N1CCN(Cc2nc3cc(NC(=O)c4ccco4)ccc3n2C)CC1,19,8,10,-2,-8,-2
N/C(=N\OC(=O)c1ccccc1Br)c1ccc([N+](=O)[O-])cc1,26,15,18,13,-36,27
O=C(O)c1ccc(N/N=C/c2ccc(OC(=O)c3cccc(Cl)c3)cc2)cc1,17,16,12,57*,-13,-7
O=C(NC1=C(Nc2ccc(F)cc2)C(=O)c2ccccc2C1=O)c1ccc(Cl)cc1,26,15,21,51*,19,15
Cc1ccc(C)c(-c2nnc(NC(=O)CCS(=O)(=O)c3ccccc3)o2)c1,-3,3,15,51*,·,-10
N=C1C=CC(=C(c2ccc(N)cc2)c2ccc(N)cc2)C=C1,·,·,·,·,64,·

# Source: PubChem
